Only some compounds are listed: those with a hit (about 2.2% of all), similar ones and a draw of the others.
Abeta yeast res: A-beta toxicity reversal in yeast. yeast expressing A-beta42, growth rescue, OD600, 48 h; response scale: 0% DMSO, 100% iron-clioquinol control. actives 0.063% (n = 410,000). Potency, µM (titrated, usually from 46.1 µM), usual class: activators; note: nearly all actives have a fitted effect of over 55% in size
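Yeast A-beta toxicity model in growth medium with pinned compounds, 48 h at 30 C; growth read as absorbance at 600 nm. Normalized to FeCl3/clioquinol equimolar mix (positive) and DMSO (negative).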
TDP43 rescue: rescues yeast growth from TDP-43 toxicity; TDP-43 expressing yeast growth rescue, BacTiter-Glo, 24 h; Potency, µM (series often up to 46.1 µM), inactives show top-dose growth rescue (activation), actives largely listed as activators; actives 1.8% (n = 410,000); AID 652104; note: % of control where 0% means no effect; nearly all actives have a fitted effect of over 50% in size
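Readout is BacTiter-Glo luminescence of cell growth, so inhibitors register as activators. TDP-43-expressing yeast at OD600=0.02 in galactose medium, after raffinose pregrowth to mid-log, were incubated with compound for 24 hr at 30 deg C.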
Mito fusion act: blocks mitochondrial division or promotes mitochondrial fusion; S. cerevisiae fusion-defective mutant growth rescue, CellTiterGlo 48 h; Potency, µM (top dose mostly 46.1 µM), for the others: at the top dose growth rescue (activation), hits mostly activators; actives 0.23% (n = 320,000); AID 485298; note: % of control where 0% means no effect; nearly all actives have a fitted effect of over 45% in size
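Luminescent cell viability in 1536-well qHTS format served as the measure of rescued growth in ts fusion-mutant S. cerevisiae cultured on non-fermentable YPEG for 48 hours at 37C.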
FUS yeast rescue: FUS proteinopathy suppression in yeast | S. cerevisiae FUS-expressing, growth rescue, OD600, 24 h | Potency, µM (highest dose often 76.6 µM), most hits filed as activators | actives 0.24% (n = 390,000) | AID 1347120;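 note: plate controls were DMSO vehicle for no effect and reference control for full effect; nearly all actives have a fitted effect of over 55% in size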
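FUS-expressing yeast, raffinose-pregrown, induced in 2% galactose minimal medium at OD 0.005; compounds in a dilution series, 24hr at 30C. Growth restoration read as absorbance at 600 nm. CP55940 positive control, DMSO negative.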
aSyn yeast inh: inhibitors of alpha-synuclein toxicity in yeast; Yeast expressing alpha-synuclein, growth rescue, BacTiter-Glo, 24 h; Potency, µM (titrated, usually from 46.1 µM), without a hit: top-dose growth rescue (activation), actives largely listed as activators; actives 0.14% (n = 370,000); AID 652106; note: % of control where 0% means no effect; nearly all actives have a fitted effect of over 65% in size
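Screening used galactose-induced yeast with toxic alpha-synuclein levels, exposed to compound for 24 hr at 30 deg C. Cell growth, read with BacTiter-Glo luminescence, gave the measured signal.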
The depositor's hits bear a star; i = inactive; ? = inconclusive; . = no result shown; [ ] = another dose, or the depositor's remark. Calls come from the whole dose curve; as a rule, active = well fitted curve in the direction sought with a large enough effect; inconclusive = small, poorly fitted or top-dose-only effect, or another doubt; inactive = no such curve, though single readings can be large; an effect the other way counts as inactive or inconclusive. Potency is the fitted concentration of half-maximal effect.

SMILES	Abeta yeast res	TDP43 rescue	Mito fusion act	FUS yeast rescue	aSyn yeast inh
CCCOC(=O)c1ccc(NC(=O)c2cc(OC)c(OC)c(OC)c2Br)cc1	i	12.6µM*	5.1%	i	6.2%
CCC(=O)c1ccc(N2CCN(C(=O)c3ccccc3Br)CC2)c(F)c1	i	10.3%[9.22 µM]	1.3%	i	19.2%
COc1ccc2c(c1)CCC2=O	.	.	.	.	-2.2%
CC[N+](CC)(CC)c1ccc(/C=C/c2ccc3ccccc3n2)cc1	.	.	.	.	-67.0%
C=CCn1cccc(C(=O)Nc2ccc(SC)cc2)c1=O	i	0.0%	?	i	2.9%
CCOC(=O)c1ccc(NC(=O)CC2C(=O)N(c3ccc(F)cc3)C(=O)N2Cc2ccc3c(c2)OCO3)cc1 (stereo not drawn)	i	1.6%	.	39.8µM*	.
CCOc1ccc(C(=O)N(Cc2nc(-c3cccc(C)c3)no2)C(C)C)cc1	i	?	.	i	.
Cc1ccc(CNC(=O)C2CCCN(c3ncnc4onc(-c5ccc(F)cc5)c34)C2)cc1 (stereo not drawn)	i	23.4%	.	i	.
COc1ccc(Cl)cc1NC(=O)CN(c1cccc(C)c1C)S(=O)(=O)c1ccccc1	i	15.4%	.	22.4µM*	.
CCOC(=O)COc1ccc(C)cc1C(=O)c1ccn2nc(-c3ccc(C)cc3)cc2n1	i	9.5%	.	i	.
S=C(S)OC1CC2CC1C1CCCC21 (stereo not drawn)	i	24.3%	18.4µM*	i	5.1%
Cc1ccc(-c2csc(NC(=O)c3ccco3)n2)cc1C	i	-13.2%[1.82 µM]	-12.1%	i	-31.6%
CN(/N=C/c1ccc(O)cc1O)c1ncc(C(F)(F)F)cc1Cl	?	35.5µM*	6.7%	i	-35.8%
COc1cc(C=C(C#N)c2ccc([N+](=O)[O-])cc2)ccc1O	i	3.98µM*	.	i	-14.8%
CCOc1ccc(NC(=O)N2CCN(S(=O)(=O)c3ccc4c(ccn4C)c3)CC2)cc1	i	-21.3%	.	39.8µM*	-0.2%
NS(=O)(=O)c1ccc(Sc2ccc3c(c2)CCC3)nc1	i	15.8µM*	21.8%	i	-0.5%
Cc1ccc(C(=O)N/N=C/C=C/c2ccccc2)cc1	i	-23.0%[9.22 µM]	5.3%	i	-2.9%
O=C1CCCCC1C(Nc1ccc(Br)cc1)c1ccccc1 (stereo not drawn)	i	12.6µM*	20.7%	i	19.3%
N/C(=N\OC(=O)c1ccccc1Cl)c1ccccn1	i	-27.4%	-2.5%	i	-27.3%
Cc1ccc(-c2c(C(=O)NCCc3ccc(Cl)cc3)oc(=O)c3ccccc23)cc1	i	-8.8%	.	15.8µM*	.
O=C(CSc1c2c(nc3ccc(Cl)cc13)CCCC2)N1CCN(c2cccc(Cl)c2)CC1	i	15.8µM*	.	?	.
COc1cccc(CNC(=O)CCCn2ncn3c(cc4occc43)c2=O)c1OC	i	-0.6%	.	i	.
O=C(Nc1nc2ccsc2c(=O)s1)C1CCC1	i	10µM*	-4.1%	i	6.5%
Cc1ccc(Nc2nc(-c3sc(N)nc3C)cs2)cc1	i	15.6%	-11.3%	?	-19.5%
COc1ccc(C2Nc3cccc4cccc(c34)N2)cc1	i	?	-4.0%	i	-7.7%
SMILES	Abeta yeast res	TDP43 rescue	Mito fusion act	FUS yeast rescue	aSyn yeast inh
O=C(NCCCN1CCCCCC1)c1ccc2c(c1)sc1nc(-c3ccccc3)cn12	i	-6.2%	.	i	.
Cc1nc(-c2cccc(NC(=O)Nc3ccc([N+](=O)[O-])cc3)c2)no1	i	6.9%	.	i	-9.1%
COc1ccc(NCc2ccc([N+](=O)[O-])s2)c(OC)c1	i	10µM*	7.5%	.	17.5%
O=C(NC(=S)Nc1ccccc1Cl)C1CC1	i	10µM*	-7.3%	i	-18.6%
O=C(CSc1cc(Cl)ccc1Cl)Nc1ccc(N2CCOCC2)cc1	i	15.8µM*	?	i	0.1%
COc1ccc([C@H]2CC(=O)C=C(c3ccc(NC(C)=O)cc3)C2)cc1OC	i	9.3%	-11.7%	i	1.8%
COc1ccc(-c2ccc(=O)n(Cc3c(F)cccc3Cl)n2)cc1	i	?	?	i	2.1%
COc1ccc(-c2ccc(C(=O)Nc3ccc(OC)nc3)c3occc23)c(C)c1	i	35.5µM*	.	?	-18.8%
O=C(COc1ccccc1C(=O)Nc1cccc([N+](=O)[O-])c1)Nc1ccc(Br)cc1	.	.	.	.	2.0%
COc1cc(F)c(C2=CC(=O)C[C@H](c3ccc(Cl)cc3)C2)cc1F	i	?	?	i	0.3%
Cc1cc(SCC(=O)N/N=C/c2ccc(O)c(O)c2O)c(C)cc1Br	i	4.9%	3.7%	.	15.8µM*
O=C(c1c(F)cccc1F)N1CCN(c2cccc(C(F)(F)F)c2)CC1	i	15.8µM*	6.0%	i	14.0%
COc1cccc(CNC(=O)c2ccc(CSc3nc4ccncc4n3Cc3cccc(C)c3)cc2)c1	i	24.0%	.	?	.
COc1ccc(C2(c3ccc(OC)cc3)NC(=O)N(CC(=O)NC3(C#N)CCCC3)C2=O)cc1	i	5.8%	-0.5%	.	0.5%
CCOC(=O)c1ccc2oc(=O)n(Cc3ccccc3)c2c1	i	7.94µM*	.	i	.
COc1cc2c(C(=O)N(C)c3cc(Cl)ccc3OC)cn(CC(C)C)c(=O)c2cc1OC	i	7.5%	.	i	.
COc1ccc(-c2ccc(C(=O)Nc3ccccc3)c3occc23)c(C)c1	i	0.0%	.	i	-12.2%
CCOc1cc(C2Sc3ccccc3NC3=C2C(=O)c2ccccc23)ccc1O (stereo not drawn)	i	11.2µM*	.	?	.
CC(C)(C)NC(=O)C(c1ccccc1F)n1c(=O)c(-c2cc3ccccc3[nH]2)nc2ccccc21 (stereo not drawn)	i	?	.	?	7.08µM*
O=C(OC(c1ccccc1)c1nccc2ccccc12)c1cc([N+](=O)[O-])cc([N+](=O)[O-])c1 (stereo not drawn)	i	6.31µM*	?	.	9.4%
Cc1ccc(N=Nc2ccc(O)c(/C=N\NC(=O)c3ccc(N)cc3)c2)cc1C	i	-19.0%	2.2%	1.12µM*	-1.0%
CCCc1cc(N2CCN(c3ccccc3F)CC2)n2cnnc2n1	i	20µM*	.	i	.
CCCCCCOc1ccc(CC(=O)O)cc1	.	.	.	.	-10.5%
O=C(OC12CCCN(C1)/C(=C/c1ccc(Cl)cc1)C2)C1CCCCC1 (stereo not drawn)	.	.	.	i	.
O=C(COc1ccc(F)cc1)Nc1ccc(Cl)c(-c2nc3ccccc3[nH]2)c1	i	29.7%	.	i	.
CCn1c(CCCCc2n[nH]c(=S)n2CC)n[nH]c1=S	i	6.9%	3.4%	i	-1.1%
COc1ccc(-c2cc(NC=O)c3ncc(-c4cccc(C(F)(F)F)c4)n3c2)c(OC)c1	i	15.8µM*	.	?	-6.1%
Cc1ccc2nc(NC(=O)c3ccc(S(=O)(=O)N4CCC(C)CC4)cc3)sc2c1	i	4.1%	.	i	-7.7%

Screens deposited in PubChem BioAssay by National Center for Advancing Translational Sciences (NCATS).
